Experimental data taken from PubChem BioAssay (NCI).
The panel holds about 83,000 compounds, 20% with a hit somewhere; the sample as a whole holds those more often.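 Negative percent growth values reflect cell death: -40 means 40% of the cells present at the start died, and -100 means all died.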 The source made the active and inactive calls. How the source made its calls: active means growth percent below 10; inactive means the rest.

Each molecule was assayed on MDA-MB-468 breast (assay: NCI-60 one-dose screen, 48 h (100 = growth as untreated, 0 = no growth, -100 = all killed)). Settings: 10 µM unless noted.

SMILES | growth
O=C(C[n+]1cccc2cc(Cl)ccc21)c1ccc2c(c1)CCCC2 | 9.66% (active)
CCCCCCCCCCCCCCCCC1CC(=O)OC1=O (stereo not given) | 119% (inactive)
Cn1ccc(=Nc2ccc(NC(=O)c3ccc(N=c4ccn(C)c5ccc([N+](=O)[O-])cc45)cc3)cc2)cc1 | -2.24% (active)
CCN=C1C=CC(=C(c2ccc(N(C)C)cc2)c2ccc(N(C)C)cc2)c2ccccc21 | -26.8% (active)
Cn1cc(-c2nc(-c3c[nH]c4c(Cl)nccc34)cs2)c2cc(F)ccc21 | 1.89% (active)
COc1ccc(S(=O)(=O)NCCCNc2nccc(-n3ccc4cccnc43)n2)cc1 | 76.2% (inactive)
Nc1c(C(=O)Nc2ccncc2)sc2nc3c(cc12)CCCCCC3 | 87.8% (inactive)
COc1cc2oc(-c3cccc(C(=O)Nc4ccccc4)c3)cc(=O)c2c(O)c1OC | 69.4% (inactive)
O=C1OC(c2nc3ccccc3s2)=C/C1=C\c1ccc(O)cc1 | 114% (inactive)
CCC(=O)Oc1ccc(/C(=C(/C)Cc2cccc(OC)c2)c2ccc(OCCN(C)C)cc2)cc1 | 76.1% (inactive)
COc1cc(C2CC(c3cccc(Nc4ccncc4)c3)=Nc3c(N)ncnc3N2)cc(OC)c1OC (stereo not given) | 47.6% (inactive)
Cc1ccc(-c2nc(SCC(=O)c3ccc(C#N)cc3)[nH]c(=O)c2C#N)cc1 | 120% (inactive)
O=C(CNc1nnc(-c2cccnc2SCc2ccccc2)s1)Nc1nc(Cl)cc(Cl)n1 | 112% (inactive)
COc1ccc(-c2cnc(-c3ccc(F)cc3)[nH]2)cc1 | 90.3% (inactive)
COc1ccc(Cn2nc(-c3ccccc3)c3c2CCc2cnoc2-3)cc1 | 43.1% (inactive)
C[C@H](NC(=O)[C@@H]1CSSC[C@@H](NC(=O)c2nc3ccccc3cc2O)C(=O)NCC(=O)N1C)c1ccccc1 | 41.4% (inactive)
COc1ccc2c(c1)cn1c3ccc(O)cc3nc(N)c21 | 14.2% (inactive)
COc1ccc(C(=O)/C=C/c2ccc(N3CCCCC3)cc2)cc1OC | 61.8% (inactive)
O=C1C=CC[C@H](/C=C/c2ccccc2)O1 | 10.2% (inactive)
O=C1c2cccc3cccc(c23)C(=O)N1C/C=C/c1ccc2c3c(cccc13)C(=O)N(CCO)C2=O | 79.8% (inactive)

SMILES | growth
NS(=O)(=O)c1cccc(Nc2nc(SCC(=O)c3ccc(Br)cc3)nc3ccccc23)c1 | 61.3% (inactive)
CN1CCC2(CC1)N=C(SCC(=O)Nc1cnc3ccccc3c1)C(c1ccc(Br)cc1)=N2 | -43.8% (active)
NN1C(=O)CSC1=S | 119% (inactive)
O=C(Nc1ccc(Cl)cc1F)c1cc(F)ccc1O | 3.61% (active)
Cc1c(O)cccc1O | 117% (inactive)
NC(=O)c1ccccc1OCC(O)CO (stereo not given) | 95.6% (inactive)
Cc1cc(C(=O)Nc2ccc(SC#N)cc2)c(C)o1 | 96.1% (inactive)
Nc1nccc2c1ccn2-c1ccc(NC(=O)Nc2cccc(C(F)(F)F)c2)cc1 | 72.8% (inactive)
O=C1Nc2ccc(Cl)cc2/C1=N/N=C/c1c[nH]c2ccccc12 | 98.7% (inactive)
CN(C)c1ccc(-c2c(NC(C)(C)C)nc3c(OCCc4ccccc4)cccn23)cc1 | -19.6% (active)
Cc1c(Cl)cccc1S(=O)(=O)Nc1ccc2c(c1)C(=O)N(C1CCC(=O)NC1=O)C2=O (stereo not given) | 27.2% (inactive)
COc1ccc(-c2n[nH]c(=O)c3nc(NC(=S)Nc4ccc(Oc5ccccc5)cc4)sc23)cc1 | 98% (inactive)
COc1nc2c(cc1S(=O)(=O)c1ccccc1)CCc1c-2cnn1Cc1ccccc1 | 45.7% (inactive)
N=C(N)N=Nc1ccc(NN=C(N)N)c2ccccc12 | -27.2% (active)
COc1ccccc1/C=C/C(=O)c1ccccc1 | 21.4% (inactive)
CC(=O)OC(c1ccccc1)C1CCOC1=O (stereo not given) | 80.8% (inactive)
O=S(=O)(NCCNc1nccc(-c2c(-c3ccc(F)c(O)c3)nc3sccn23)n1)c1ccccc1 | 83.2% (inactive)
Cc1ccc(NC(=O)N[C@@H](Cc2cc(F)cc(F)c2)C(=O)NC2C(=O)N3C[C@H](O)C[C@H]3C(=O)N3CCCC[C@H]3C(=O)N[C@@H](CO)C(=O)N3C[C@H](C)C[C@H]3C(=O)O[C@H]2C)c(F)c1 (stereo not given in full) | -2.72% (active)
O=C(Nc1ccc2ncnc(Nc3ccc(F)c(Cl)c3)c2c1)c1cccs1 | -23.8% (active)
O=C(/C=C/c1cccc(Br)c1)c1ccccc1 | 84.9% (inactive)
